Data: PubChem BioAssay AID1159580 (chemical genetic matrix, 2015)
The campaign covered roughly 5,500 compounds. About 2,000 (36%) were called active. Another 18% or so got no clear call; they are omitted. No stated cut-off is given here; in the data, active means normalized growth mostly below about 0.91 (no sharp cut-off); inconclusive means no clear call, values can overlap the other calls; inactive means mostly above about 0.92. This is one part of the list.

Test: chemical genetic growth profiling, strain panel (AID 1159580);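 further: tested at 20 µM; growth read once vehicle control cultures reached saturation at 30 °C; 1 = growth at the plate median or of vehicle wells; lower values mean less growth of the strain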
Conditions: growth OD
[1] = S. cerevisiae deletion strains, locus YCL061C, strain MRC1, hits give low values

Measured: normalized growth

O=C1c2ccccc2-c2cccc3cccc1c23
active: S. cerevisiae deletion strains, locus YAL026C, strain drs2, hits give low values 0.896 | S. cerevisiae deletion strains, locus YBL061C, strain skt5, hits give low values 0.88 | S. cerevisiae deletion strains, locus YBR009C, strain hhf1, hits give low values 0.849 | S. cerevisiae deletion strains, locus YBR023C, strain chs3, hits give low values 0.855 | S. cerevisiae deletion strains, locus YBR231C, strain swc5, hits give low values 0.78 | S. cerevisiae deletion strains, locus YBR279W, strain paf1, hits give low values 0.884 | S. cerevisiae deletion strains, locus YCL011C, strain gbp2, hits give low values 0.874 | S. cerevisiae deletion strains, locus YCL016C, strain dcc1, hits give low values 0.823 | [1] 0.867 | S. cerevisiae deletion strains, locus YCL069W, strain vba3, hits give low values 0.924 | S. cerevisiae deletion strains, locus YDR137W, strain rgp1, hits give low values 0.756 | S. cerevisiae deletion strains, locus YDR195W, strain ref2 1.44 [resistant] | S. cerevisiae deletion strains, locus YDR392W, strain spt3, hits give low values 0.483 | S. cerevisiae deletion strains, locus YER155C, strain BEM2 (second series), hits give low values 0.716 | S. cerevisiae deletion strains, locus YFR010W, strain ubp6, hits give low values 0.833 | S. cerevisiae deletion strains, locus YGL173C, strain kem1, hits give low values 0.853 | S. cerevisiae deletion strains, locus YGL240W, strain doc1, hits give low values 0.868 | S. cerevisiae deletion strains, locus YGL253W, strain hxk2, hits give low values 0.822 | S. cerevisiae deletion strains, locus YHR013C, strain ard1, hits give low values 0.737 | S. cerevisiae deletion strains, locus YHR142W, strain chs7, hits give low values 0.62 | S. cerevisiae deletion strains, locus YJL092W, strain hpr5, hits give low values 0.899 | S. cerevisiae deletion strains, locus YJL095W, strain BCK1 (second series), hits give low values 0.854 | S. cerevisiae deletion strains, locus YJL164C, strain tpk1, hits give low values 0.868 | S. cerevisiae deletion strains, locus YJL166W, strain qcr8, hits give low values 0.841 | S. cerevisiae deletion strains, locus YKL160W, strain elf1, hits give low values 0.829 | S. cerevisiae deletion strains, locus YLL001W, strain dnm1, hits give low values 0.89 | S. cerevisiae deletion strains, locus YLR027C, strain aat2, hits give low values 0.875 | S. cerevisiae deletion strains, locus YLR221C, strain rsa3, hits give low values 0.875 | S. cerevisiae deletion strains, locus YLR258W, strain gsy2, hits give low values 0.9 | S. cerevisiae deletion strains, locus YLR262C, strain YPT6 (second series), hits give low values 0.747 | S. cerevisiae deletion strains, locus YLR320W, strain mms22, hits give low values 0.714 | S. cerevisiae deletion strains, locus YMR058W, strain fet3, hits give low values 0.746 | S. cerevisiae deletion strains, locus YNL071W, strain lat1, hits give low values 0.685 | S. cerevisiae deletion strains, locus YNL248C, strain rpa49, hits give low values 0.677 | S. cerevisiae deletion strains, locus YOR070C, strain gyp1, hits give low values 0.904 | S. cerevisiae deletion strains, locus YOR083W, strain WHI5, hits give low values 0.786 | S. cerevisiae deletion strains, locus YOR106W, strain vam3, hits give low values 0.693 | S. cerevisiae deletion strains, locus YOR270C, strain vph1, hits give low values 0.341 | S. cerevisiae deletion strains, locus YOR290C, strain snf2, hits give low values 0.856 | S. cerevisiae deletion strains, locus YPL051W, strain arl3, hits give low values 0.739 | S. cerevisiae deletion strains, locus YPL078C, strain atp4, hits give low values 0.787 | S. cerevisiae deletion strains, locus YPL106C, strain sse1, hits give low values 0.74
inactive: S. cerevisiae deletion strains, locus YAL021C, strain ccr4, hits give low values 0.946 | S. cerevisiae deletion strains, locus YAL030W, strain snc1, hits give low values 0.954 | S. cerevisiae deletion strains, locus YBR171W, strain sec66, hits give low values 0.964 | S. cerevisiae deletion strains, locus YCR088W, strain abp1, hits give low values 1.01 | S. cerevisiae deletion strains, locus YDL005C, strain med2, hits give low values 0.961 | S. cerevisiae deletion strains, locus YDL040C, strain nat1, hits give low values 0.974 | S. cerevisiae deletion strains, locus YDR001C, strain nth1, hits give low values 0.988 | S. cerevisiae deletion strains, locus YDR069C, strain doa4, hits give low values 0.905 | S. cerevisiae deletion strains, locus YDR159W, strain sac3, hits give low values 0.881 | S. cerevisiae deletion strains, locus YDR297W, strain sur2, hits give low values 0.965 | S. cerevisiae deletion strains, locus YDR334W, strain swr1, hits give low values 0.923 | S. cerevisiae deletion strains, locus YDR335W, strain msn5, hits give low values 0.952 | S. cerevisiae deletion strains, locus YEL003W, strain gim4, hits give low values 0.967 | S. cerevisiae deletion strains, locus YEL037C, strain rad23, hits give low values 0.945 | S. cerevisiae deletion strains, locus YEL061C, strain CIN8 (second series), hits give low values 0.953 | S. cerevisiae deletion strains, locus YER015W, strain faa2, hits give low values 0.939 | S. cerevisiae deletion strains, locus YER016W, strain bim1, hits give low values 0.977 | S. cerevisiae deletion strains, locus YER111C, strain swi4, hits give low values 0.968 | S. cerevisiae deletion strains, locus YGL167C, strain pmr1, hits give low values 0.97 | S. cerevisiae deletion strains, locus YGL227W, strain vid30, hits give low values 0.99 | S. cerevisiae deletion strains, locus YHR027C, strain rpn1, hits give low values 0.956 | S. cerevisiae deletion strains, locus YJL115W, strain asf1, hits give low values 0.91 | S. cerevisiae deletion strains, locus YJL129C, strain trk1, hits give low values 1.02 | S. cerevisiae deletion strains, locus YJL154C, strain vps35, hits give low values 0.988 | S. cerevisiae deletion strains, locus YKR026C, strain gcn3, hits give low values 0.965 | S. cerevisiae deletion strains, locus YKR091W, strain srl3, hits give low values 0.977 | S. cerevisiae deletion strains, locus YLL026W, hits give low values 0.932 | S. cerevisiae deletion strains, locus YLL041C, strain sdh2, hits give low values 0.994 | S. cerevisiae deletion strains, locus YLR342W, strain FKS1, hits give low values 0.966 | S. cerevisiae deletion strains, locus YLR357W, strain rsc2, hits give low values 0.985 | S. cerevisiae deletion strains, locus YLR370C, strain arc18, hits give low values 0.931 | S. cerevisiae deletion strains, locus YLR384C, strain iki3, hits give low values 0.978 | S. cerevisiae deletion strains, locus YML120C, strain ndi1, hits give low values 0.949 | S. cerevisiae deletion strains, locus YMR125W, strain sto1, hits give low values 0.9 | S. cerevisiae deletion strains, locus YMR129W, hits give low values 0.973 | S. cerevisiae deletion strains, locus YMR205C, strain PFK2, hits give low values 0.935 | S. cerevisiae deletion strains, locus YMR231W, strain pep5, hits give low values 0.954 | S. cerevisiae deletion strains, locus YNL209W, strain ssb2, hits give low values 0.928 | S. cerevisiae deletion strains, locus YNL322C, strain KRE1 (second series), hits give low values 0.966 | S. cerevisiae deletion strains, locus YNR049C, strain mso1, hits give low values 0.986 | S. cerevisiae deletion strains, locus YOR001W, strain rrp6, hits give low values 0.911 | S. cerevisiae deletion strains, locus YOR080W, strain dia2, hits give low values 0.981 | S. cerevisiae deletion strains, locus YOR265W, strain rbl2, hits give low values 0.967 | S. cerevisiae deletion strains, locus YPL240C, strain hsp82, hits give low values 0.979

c1ccc2c(c1)-c1cccc3cccc-2c13
active: S. cerevisiae deletion strains, locus YAL013W, strain DEP1, hits give low values 0.897 | S. cerevisiae deletion strains, locus YBR229C, strain ROT2, hits give low values 0.873 | [1] 0.876 | S. cerevisiae deletion strains, locus YDL134C, strain PPH21, hits give low values 0.873 | S. cerevisiae deletion strains, locus YEL061C, strain CIN8, hits give low values 0.787 | S. cerevisiae deletion strains, locus YGR078C, strain PAC10, hits give low values 0.855 | S. cerevisiae deletion strains, locus YHR030C, strain SLT2, hits give low values 0.34 | S. cerevisiae deletion strains, locus YHR087W, strain rtc3, hits give low values 0.826 | S. cerevisiae deletion strains, locus YJR075W, strain HOC1, hits give low values 0.771 | S. cerevisiae deletion strains, locus YKL190W, strain CNB1, hits give low values 0.767 | S. cerevisiae deletion strains, locus YLR039C, strain RIC1, hits give low values 0.363 | S. cerevisiae deletion strains, locus YLR058C, strain SHM2 (second series), hits give low values 0.923 | S. cerevisiae deletion strains, locus YLR085C, strain ARP6, hits give low values 0.318 | S. cerevisiae deletion strains, locus YLR262C, strain YPT6, hits give low values 0.313 | S. cerevisiae deletion strains, locus YML094W, strain GIM5, hits give low values 0.757 | S. cerevisiae deletion strains, locus YMR307W, strain GAS1, hits give low values 0.428 | S. cerevisiae deletion strains, locus YNL153C, strain GIM3, hits give low values 0.906 | S. cerevisiae deletion strains, locus YNL298W, strain CLA4 (second series), hits give low values 0.694 | S. cerevisiae deletion strains, locus YNL322C, strain KRE1, hits give low values 0.932 | S. cerevisiae deletion strains, locus YNR030W, strain Alg12, hits give low values 0.721 | S. cerevisiae deletion strains, locus YPL055C, strain LGE1, hits give low values 0.666 | S. cerevisiae deletion strains, locus YPL241C, strain CIN2, hits give low values 0.648 | S. cerevisiae deletion strains, locus YPR135W, strain CTF4, hits give low values 0.483 | S. cerevisiae strains, strain wild type, hits give low values 0.863
inactive: S. cerevisiae deletion strains, locus YDL101C, strain DUN1, hits give low values 0.929 | S. cerevisiae deletion strains, locus YDR150W, strain NUM1, hits give low values 0.911 | S. cerevisiae deletion strains, locus YJL187C, strain SWE1, hits give low values 0.939 | S. cerevisiae deletion strains, locus YJR043C, strain POL32, hits give low values 0.929 | S. cerevisiae deletion strains, locus YMR219W, strain ESC1, hits give low values 0.949 | S. cerevisiae deletion strains, locus YMR263W, strain SAP30, hits give low values 0.916 | S. cerevisiae deletion strains, locus YOL006C, strain TOP1, hits give low values 0.764
